Test results: PubChem BioAssay
Entries with a potency or affinity are not part of this list. Unmarked numbers belong to inactive results. Activity calls are given as the source filed them.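 Rule for the calls, unless noted: active = a dose-response fit showing signal loss, with half-maximal concentration no higher than twice the top tested dose; inconclusive = flat fit between 30% and 70% signal loss, or poor fit; inactive = the rest.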

Tests used:
[1] = HepG2 cell cytotoxicity, dose response, cytotoxicity control, cherry-picks, set 2 (AID 687002)
[2] = HeLa cell cytotoxicity, dose response, cytotoxicity control, ATP luminescence, cherry-pick samples (AID 687004;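 active = a fitted half-maximal concentration no higher than twice the top valid tested dose, with signal falling as cells die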)

Compound	outcome [1]	outcome [2]
COc1ccccc1C#Cc1ccc2c(c1)O[C@H](CN(C)C(C)=O)[C@H](C)CN([C@@H](C)CO)S2(=O)=O	inactive	inactive
COC(=O)C1=C(C)N(Cc2ccc(Cl)cc2)C(=S)NC1c1cccc(F)c1 (configuration not stated)	inactive	inactive
C[C@H](CO)N1C[C@H](C)[C@@H](CN(C)S(=O)(=O)c2cn(C)cn2)Oc2c(NC(=O)Nc3ccccc3)cccc2C1=O	inactive	inactive
O=C(C[C@H]1CC[C@@H]2[C@H](COC[C@@H](O)CN2C(=O)c2cnccn2)O1)NCc1ccc(Oc2ccccc2)cc1	inactive	inactive
COC(=O)C1=C(C)N(Cc2ccc(F)cc2)C(=S)NC1c1cccc(Cl)c1 (configuration not stated)	inactive	inactive
C[C@@H]1CN([C@H](C)CO)C(=O)c2cc(C3=CCCCC3)cnc2O[C@H]1CN(C)C(=O)Cc1cccnc1	inactive	inactive
NC(=S)N/N=C/c1ccc(-c2cc(Cl)ccc2Cl)o1	inactive	
COC(=O)C1=C(C)N(Cc2ccc(Br)cc2)C(=S)NC1c1ccccc1 (configuration not stated)	inactive	inactive
S=C(Nc1ccccc1Oc1ccccc1)Nc1cccc(Cl)c1Cl	inactive	inactive
C[C@@H]1CN([C@H](C)CO)C(=O)Cc2cc(NC(=O)NC3CCCCC3)ccc2O[C@@H]1CN(C)Cc1ccccc1	inactive	inactive
Cc1ccc2nc(C)c3c(c2c1)OC(C(C)(Cl)Br)C3 (configuration not stated)	inactive	
Cc1ccc(OCCn2c(=S)[nH]c3ccccc32)c(C(C)C)c1	inactive	
Cc1cc(C)c(NC(=O)C2CCCN2CCC(C)C)c(C)c1 (configuration not stated)	inactive	
Cc1cc(C)c(NC(=O)C2CCCN2C(=O)NC2CCCCC2)c(C)c1 (configuration not stated)	inactive	inactive
COC(=O)C1=C(C)N(Cc2ccccc2)C(=S)NC1c1ccc(Cl)cc1 (configuration not stated)	inactive	inactive
O=C(NC(=S)Nc1ccccc1N1CCOCC1)c1cccc([N+](=O)[O-])c1	inactive	inactive
CC(C)c1ccccc1NC(=S)NN(Cc1ccccc1)c1ccccc1	inactive	
COC(=O)C1=C(C)N(Cc2ccccc2)C(=S)N[C@H]1c1cccc(F)c1	inactive	
COc1cccc(NC(=S)NC(=O)Cc2ccc(Cl)cc2)c1	inactive	inactive
CCCCN1C(=S)NC[C@@H]1Cc1ccccc1	inactive	inactive
COc1ccc(N2CCN(C(=O)Cc3cccs3)CC2)cc1	inactive	inactive
CO[C@@H]1CN(C)C(=O)c2ccc(NC(C)=O)cc2OC[C@@H](C)N(C(=O)Cc2cccnc2)C[C@H]1C	inactive	inactive
COC(=O)C1=C(C)N(CC(C)C)C(=S)NC1c1ccc(Cl)cc1 (configuration not stated)	inactive	inactive
Cc1ccccc1NC(=S)NC(=O)CCc1ccccc1	inactive	inactive

Compound	outcome [1]	outcome [2]
COC(=O)C1=C(C)N(Cc2ccc(Cl)cc2)C(=S)NC1c1ccc(OC)cc1 (configuration not stated)	inactive	inactive
CCCCNC(=S)N/N=C/c1ccc(C#N)cc1	inactive	inactive
S=C(Nc1cccc(Cl)c1)Nc1ccccc1Oc1ccccc1	inactive	inactive
COC(=O)C1=C(C)N(Cc2ccc(F)cc2)C(=S)NC1c1ccccc1 (configuration not stated)	inactive	inactive
COc1cc2c(C(=O)N(C)c3cc(Cl)ccc3OC)cn(C)c(=O)c2cc1OC	inactive	inactive
COC(=O)C1=C(C)N(CC(C)C)C(=S)NC1c1ccc(-c2ccccc2)cc1 (configuration not stated)	inactive	
COC(=O)C1=C(C)N(Cc2ccc(Cl)cc2)C(=S)NC1c1cccc(Cl)c1 (configuration not stated)	inactive	
COC(=O)C1=C(C)N(Cc2ccc(F)cc2)C(=S)NC1c1ccc(F)cc1 (configuration not stated)	inactive	
COc1ccc(CNC(=S)NCc2ccc(OC)cc2)cc1	inactive	inactive
CCOc1ccc(CNC(=S)NCc2ccc(OCC)cc2)cc1	inactive	inactive
O=C(CN(c1ccc(F)cc1)S(=O)(=O)c1ccccc1)N1CCOCC1	inactive	inactive
O=C(NC(=S)Nc1ccccc1N1CCCC1)c1ccc([N+](=O)[O-])cc1	inactive	inactive
Cc1cccc2sc(N3CCN(C(=O)c4cccs4)CC3)nc12	inactive	inactive
Fc1ccccc1NC(=S)NN(Cc1ccccc1)c1ccccc1	inactive	inactive
O=C(NC(=S)Nc1ccccc1N1CCOCC1)c1ccc(Br)cc1	inactive	inactive
O=C(N[C@@H]1CC[C@@H](CCn2cc(-c3ccccc3)nn2)O[C@H]1CO)c1cnccn1	inactive	inactive
O=C(C1CCOCC1)N1CC[C@@H]2[C@@H](CO)Nc3ccc(Br)cc3[C@@H]21	inactive	inactive
C[C@@H]1CN([C@H](C)CO)S(=O)(=O)c2ccc(C#Cc3ccccn3)cc2O[C@H]1CN(C)Cc1ccccc1	inactive	inactive
COc1cccc(NC(=S)N2CCC(Cc3ccccc3)CC2)c1	inactive	inactive
O=C(CSc1ncnc2c1cnn2-c1cccc(Cl)c1)NCC1CCCO1 (configuration not stated)	inactive	inactive
COc1ccc(C(=O)NC(=S)Nc2ccccc2N2CCCCC2)cc1[N+](=O)[O-]	inactive	inactive
COc1ccccc1/C=N/NC(=S)NCc1ccco1	inactive	inactive
CCCOc1ccc(CNC(=S)NCc2ccc(OC(C)C)cc2)cc1	inactive	inactive
COC(=O)C1=C(C)N(CC(C)C)C(=S)NC1c1cccc(F)c1 (configuration not stated)	inactive	inactive
